From PubChem BioAssay (Tox21)
Inconclusive results are not listed. A number with no mark means an inactive call. The source made the active and inactive calls. The call rests on the fitted dose curve; in most records, active means well fitted inhibition curve with a large enough effect in the signal ratio in the repeat runs (not every such curve was filed as active); inconclusive means weak or mixed curves; inactive means flat fitted curve, though single readings scatter; the % refers to the signal ratio.

Target: Progesterone receptor (Homo sapiens) (UniProt P06401)
Experiment: qHTS assay to identify small molecule antagonists of the progesterone receptor (PR) signaling pathway (AID 1346795)
Settings: PR-UAS-bla HEK293T, beta-lactamase FRET ratio, 16 h; series mostly up to 92.4 µM; activity change, negative = inhibition: at the top concentration
Procedure, shortened: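 After 6 hr plating at 37C in 2% stripped-serum medium, PR-UAS-bla HEK293T cells got compounds, then 1 nM R5020. Sixteen hours later, LiveBLAzer substrate was applied for 2 hr at room temperature and fluorescence was recorded.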
On the % scale 0 is the no-effect control and ±100 the full control effect; potency means the concentration at half of the fitted maximal effect.

Progesterone receptor (Homo sapiens), sequence (P06401 whole entry, looked up): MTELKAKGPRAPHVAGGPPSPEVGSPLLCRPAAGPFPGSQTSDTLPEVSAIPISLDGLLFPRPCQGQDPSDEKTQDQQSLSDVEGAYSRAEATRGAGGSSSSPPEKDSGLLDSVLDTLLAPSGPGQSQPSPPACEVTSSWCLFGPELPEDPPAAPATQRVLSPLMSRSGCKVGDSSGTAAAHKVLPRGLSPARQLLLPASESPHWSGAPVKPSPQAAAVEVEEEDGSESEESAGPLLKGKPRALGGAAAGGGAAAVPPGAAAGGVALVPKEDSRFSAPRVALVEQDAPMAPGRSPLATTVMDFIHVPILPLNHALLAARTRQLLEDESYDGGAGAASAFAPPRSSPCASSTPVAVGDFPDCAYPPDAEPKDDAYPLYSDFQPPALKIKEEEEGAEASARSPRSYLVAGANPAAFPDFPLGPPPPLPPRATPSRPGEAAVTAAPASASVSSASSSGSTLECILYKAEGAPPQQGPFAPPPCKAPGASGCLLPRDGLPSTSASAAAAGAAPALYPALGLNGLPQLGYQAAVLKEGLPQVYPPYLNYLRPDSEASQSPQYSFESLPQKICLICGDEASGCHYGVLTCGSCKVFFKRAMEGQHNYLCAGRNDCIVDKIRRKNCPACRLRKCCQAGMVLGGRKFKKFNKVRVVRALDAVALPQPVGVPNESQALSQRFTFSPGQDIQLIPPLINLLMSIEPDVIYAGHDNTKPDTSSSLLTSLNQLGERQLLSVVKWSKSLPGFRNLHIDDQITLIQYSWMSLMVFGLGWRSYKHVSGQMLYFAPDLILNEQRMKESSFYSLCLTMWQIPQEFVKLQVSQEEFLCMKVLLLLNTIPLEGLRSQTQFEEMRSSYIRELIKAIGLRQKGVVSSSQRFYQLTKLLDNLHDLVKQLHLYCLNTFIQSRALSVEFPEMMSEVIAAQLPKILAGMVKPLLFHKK

Compound	activity change, negative = inhibition	Potency
Nc1nc(Cl)nc2c1ncn2[C@@H]1O[C@H](CO)[C@@H](O)[C@@H]1F	7.72% [at 42.5 µM]	
CN1Cc2cc(C(=O)N3CCC(C4CCNCC4)CC3)ccc2N[C@@H](CC(=O)O)C1=O	11.7% [at 42.5 µM]	
O=C(NCCCN1CCOCC1)c1ccc(Cl)cc1	2.35% [at 42.5 µM]	
COc1cc2[nH]c(=O)[nH]c(=O)c2cc1OC	-0.643% [at 42.5 µM]	
C=CC(=O)NCOCC(C)C	0.0472%	
CC(C)(CCl)c1ccccc1	-0.691%	
CC(=O)Nc1ccccc1C	7.36%	
CC(CCO)CCc1ccccc1 (centres undefined)	-19%	
CC#N	3.79%	
CN1CCCN=C1/C=C/c1cccs1	10.4% [at 42.5 µM]	
COC(=O)c1cc(S(N)(=O)=O)ccc1OC	2.62% [at 42.5 µM]	
CO[C@H]1O[C@H](CO)[C@@H](O)[C@H](O)[C@H]1O	12.1%	
CCCCN(CCCC)C(=S)SSC(=S)N(CCCC)CCCC	-28%	
COC(=O)c1cc(Cl)ccc1NS(=O)(=O)C(F)(F)F	11.8% [at 42.5 µM]	
CC1(C)C(=O)N(Br)C(=O)N1Cl	-5.66%	
N#C[C@@H]1C[C@@H]2C[C@@H]2N1C(=O)[C@@H](N)C12CC3CC(CC(O)(C3)C1)C2	2.06% [at 42.5 µM]	
CC(CCc1ccc2c(c1)OCO2)NN (centres undefined)	-1.82% [at 42.5 µM]	
Cc1nc2ccccc2s1	3.01%	
Nc1ccc(S(=O)(=O)O)c(N)c1	13.2%	
NC(=O)Nc1ccc(Cl)cc1	-2.22%	

Compound	activity change, negative = inhibition	Potency
O=Cc1c(Cl)cccc1Cl	5.15%	
CO[Si](C)(OC)OC	4.99%	
O=S1OCCO1	7.53%	
CCCOC(=O)c1ccc(N)cc1	-21.9% [at 42.5 µM]	
O=C(O)Cc1ccc(-c2ccccc2)cc1	3.37% [at 42.5 µM]	
OCC1CC=CCC1 (centres undefined)	-7.82%	
C=CCCCCCCCCCCCCCCCC	15.4% [at 8.39 µM]	
C=CCOC(=O)/C=C\C(=O)OCC=C	1.89%	
Cc1oncc1C(=O)Nc1ccc(C(F)(F)F)cc1		61.1 µM (active)
CC(C)CCCCCOC(=O)CCCCC(=O)OCCCCCC(C)C	-1.53%	
CC(=O)N(c1onc(C)c1C)S(=O)(=O)c1ccc(N)cc1	12.2% [at 42.5 µM]	
OC(CCCN1CCCCC1)(c1ccccc1)c1ccccc1	0.0199% [at 42.5 µM]	
CCn1cc(C(=O)O)c(=O)c2cc(F)c(N3CCNCC3)nc21	7.17% [at 42.5 µM]	
C[N+](C)(C)CCOC(N)=O	7.2% [at 42.5 µM]	
CCCOCCOCCO	2.32%	
CCCCCCCCCCCCCCCCBr	-0.513% [at 18.9 µM]	
c1ccc(COCc2ccccc2)cc1	4.57%	
CN1CCN(c2c(F)cc3c(=O)c(C(=O)O)cn4c3c2OCN4C)CC1	0.0233% [at 18.9 µM]	
O=C1OCCN1/N=C/c1ccc([N+](=O)[O-])o1	10.5% [at 42.5 µM]	
